Source: PubChem BioAssay
The list is not random: actives were taken first. Their share in the collection is about 7.7%.
Sm TGR inh = blocks Schistosoma mansoni thioredoxin glutathione reductase | Potency, µM (doses to about 114 µM), for the others: at the top dose activity change, negative = inhibition, actives largely listed as inhibitors | purified TGR, DTNB reduction, TNB absorbance 405 nm | 360,000 tested, 3% active | Q962Y6; also: potency is read from the fitted curve at half-maximal effect; nearly all actives have a fitted effect of over 60% in size
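Kinetic colorimetric format: TGR-catalysed, NADPH-driven DTNB reduction monitored via TNB absorbance. Enzyme dispensed at 20 nM; compound exposure 15 min at room temperature before reaction start.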
HCMV antiviral = blocks human cytomegalovirus replication | activity change, negative = inhibition, % at 57.5 µM | 410,000 tested, 4.5% active | HFF cells, HCMV-luciferase reporter, 72 h; stronger effect = lower value | AID 1259415; in the data active = activity change below about -60%; inconclusive = no clear call, values can overlap the other calls; inactive = above about -39%
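After 16 h attachment at 37C, HFF cells received test compound and HCMV-luciferase (1 PFU/cell); reporter luminescence read 72 h later, data normalized against buffer-only and known inhibitor Salinomycin.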
RE007 growth inh = less growth of the S. pombe RE007 Vpr strain; S. pombe RE007 Vpr strain, BacTiter-Glo ATP luminescence, 24 h; Potency, µM (highest dose often 92.2 µM), for inactives: top-dose activity change, negative = less growth, most hits filed as inhibitors; 360,000 tested, 0.21% active; AID 651644; active = well fitted falling curve with a large enough effect; inconclusive = small, poorly fitted or top-dose-only effect; inactive = no such curve, though single readings can be large or run the other way; also: potency is read from the fitted curve at half-maximal effect; nearly all actives have a fitted effect of over 50% in size
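Fission yeast RE007 carrying one integrated HIV-1 vpr copy, seeded at OD 0.01 in PMG+AL medium with 23 nL pinned compound. Grown 24 h at 30 degrees; viability read by BacTiter-Glo luminescence after 5 min.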
TbPYK inhibitor = T. brucei pyruvate kinase inhibition. 410,000 tested, 0.12% active. AID 624173. Q57TT1. Potency, µM (highest dose often 76.8 µM), for inactives: at the highest dose activity, negative = inhibition, most hits filed as inhibitors. TbPYK enzyme, Kinase-Glo Plus ATP luminescence, 45 min; also: potency is read from the fitted curve at half-maximal effect; nearly all actives have a fitted effect of over 50% in size
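Readout: single end-point luminescence (Kinase-Glo Plus, 10 min). Reaction conditions were TbPYK/substrate plus 130 uM ADP, 45 min at RT, pH 7.2 TEA buffer. No-enzyme wells served as controls, and data were normalized before concentration-response fitting.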
FBPA Giardia inh = Giardia lamblia aldolase inhibition; A8B2U2; purified Giardia FBPA; Potency, µM (doses to about 59.6 µM), inactives show at the highest dose activity, negative = inhibition, usual class: inhibitors; 290,000 tested, 0.71% active; AID 2451; also: potency is read from the fitted curve at half-maximal effect; nearly all actives have a fitted effect of over 55% in size
Target sequence (A8B2U2 whole entry, looked up): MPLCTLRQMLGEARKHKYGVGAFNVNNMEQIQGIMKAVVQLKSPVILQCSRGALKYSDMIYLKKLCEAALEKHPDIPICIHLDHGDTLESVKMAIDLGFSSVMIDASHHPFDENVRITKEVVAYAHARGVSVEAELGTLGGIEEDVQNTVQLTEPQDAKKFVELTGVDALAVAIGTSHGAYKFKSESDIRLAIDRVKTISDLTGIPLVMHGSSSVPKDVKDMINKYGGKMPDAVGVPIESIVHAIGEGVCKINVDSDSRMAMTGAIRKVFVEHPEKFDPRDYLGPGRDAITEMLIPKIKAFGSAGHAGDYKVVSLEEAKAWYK
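40 nM FBPA preincubated 10 min at RT with compound (up to 57.5 uM final), then substrate plus GAPDH/TPI/NAD/arsenate coupling and diaphorase/resazurin added. Fluorescence read after 20 min at RT, 525/598 nm.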
FMDV inh = antivirals against foot and mouth disease virus; Potency, µM (doses to about 57.9 µM), for inactives: at the highest dose activity change, negative = inhibition, usual class: inhibitors; FMDV antiviral cell-based qHTS; 410,000 tested, 1.2% active; calls by dose curve; tested in HEK293T cells; also: read-out not given here; potency is read from the fitted curve at half-maximal effect; nearly all actives have a fitted effect of over 45% in size
The depositor's hits bear a star; u = inconclusive; x = no result given; [ ] = dose if it differs, or a comment. Unless noted, calls follow the shape of the dose curve; as a rule, active = well fitted curve in the direction sought with a large enough effect; inconclusive = small, poorly fitted or top-dose-only effect, or another doubt; inactive = no such curve, though single readings can be large; an effect the other way counts as inactive or inconclusive. % is scaled to controls: 0 for no effect and ±100 for the full control effect.

SMILES	Sm TGR inh	HCMV antiviral	RE007 growth inh	TbPYK inhibitor	FBPA Giardia inh	FMDV inh
O=C(Nc1cccc(Cl)c1)Nc1ccc(Br)cc1F	-8%	-69*	6%	3%	-1%	-19%
COc1ccc(C(C)=O)cc1CSc1ncccn1	-28%	u	3%	-4%	0%	10%
Cc1cccc(N2C(=O)C=CC2=O)c1	x	-25	8.9µM*	u	x	-23%
O=S(=O)(c1cccs1)N1CCCc2nc(-c3ccc(F)cc3)ccc21	x	38	x	x	x	x
CCOC(=O)C1=CCC(c2ccccc2)N(S(C)(=O)=O)C1 (stereo not given)	x	16	x	x	x	x
C/C(=N\Nc1ccc([N+](=O)[O-])cc1)c1ccc(-n2nncc2C)cc1	-5%	-66*	-6%	-20%	1%	-10%
COc1ccc(-n2cc(C(=O)Nc3ccccc3C#N)c3ccccc3c2=O)cc1	1%	-17	x	-1%	x	-17%
O=C1C=C(Nc2ccccc2O)c2ccccc2C1=O	-35%	-93*	u	4%	18µM*	u
O=C(Oc1ccc(F)cc1)c1nc(SCc2ccccc2F)ncc1Cl	-3%	-21	x	-5%	x	-19%
CCN(c1ccccc1)S(=O)(=O)c1ccc(Cl)c(NC(=O)CSc2n[nH]c(N)n2)c1	-2%	-67*	x	-4%	11%	-29%
COC(=O)[C@@H]1C[C@@H](NC(=O)c2ccc(C(F)(F)F)cc2)CN1Cc1cccc(O)c1	x	x	x	x	x	10%
COc1ccccc1NC(=O)Cn1c(O)c(N=NC(=O)c2ccccc2O)c2ccccc21	1%	-107*	14%	7%	-9%	u
COc1cc([C@@H]2c3cc4c(cc3[C@@H](O[C@@H]3O[C@@H]5CO[C@@H](C)O[C@@H]5[C@H](O)[C@@H]3O)[C@H]3COC(=O)[C@H]23)OCO4)cc(OC)c1O	x	x	x	x	x	-9%[16.9 µM]
CCc1cccc(NC(c2nnc(-c3ccccc3)o2)c2ccc(F)cc2Cl)c1 (stereo not given)	5%	4	x	1%	x	-20%
O=C(CSc1nccn1Cc1ccc(Cl)cc1)NC1CCCC1	-2%	-63*	x	-10%	x	-26%
CCC1CN(CCNC(=O)c2cscn2)Cc2cc(OC)ccc2O1 (stereo not given)	x	x	x	x	x	3%
CCOC(=O)Cn1c(=O)n(CC2CCCO2)c2nc(-c3ccccc3F)nc(C(N)=O)c21 (stereo not given)	-8%	-9	x	-7%	x	-8%
O=C(O)c1cccc(Nc2nc(-c3ccc([N+](=O)[O-])cc3)nc3ccccc23)c1	1%	-71*	-2%	-8%	-6%	-8%
Cc1nc2nc(-c3cccnc3)nn2c(C)c1Cl	-4%	34	-7%	-15%	3%	17%
CCN(CC)c1ccc(C(=O)OCc2cc(=O)oc3cc(O)ccc23)cc1	4%	-104*	10%	-2%	7%	u
NC(N)=NC(N)=Nc1ccc2ccccc2c1	-1%	-69*	-28%	-4%	8%	-7%
COc1ccccc1C1=Nn2c(nnc2-c2ccccc2OC)SC1	x	x	x	x	1%	x
FC(F)Oc1ccccc1NC(=S)Nc1cccnc1	22µM*	21	9%	-4%	-6%	-3%
CCN(c1ccccc1)S(=O)(=O)c1ccc(OC)c(NC(=O)c2cc(Cl)ccn2)c1	45µM*	x	-3%	5%	x	-15%
O=C(CNC(=O)c1ccc(S(=O)(=O)N2CCCC2)cc1)N/N=C/c1ccccc1Cl	6%	-63*	-16%	5%	4%	u
SMILES	Sm TGR inh	HCMV antiviral	RE007 growth inh	TbPYK inhibitor	FBPA Giardia inh	FMDV inh
CCCn1c(=O)sc2cc(NC(=O)COc3ccc(Cl)cc3)ccc21	-11%	-12	x	1%	x	u
Cc1nc2ccc(NS(=O)(=O)c3ccc(Br)cc3)cc2s1	-5%	-60*	0%	1%	x	-5%
CCOc1ccccc1C(=O)Nc1cccc2ccc(C)nc12	7%	-23	x	4%	x	0%
O=C(Nc1ccccc1N1CCCCC1)C1CCN(S(=O)(=O)c2ccccc2C(F)(F)F)CC1	2%	-61*	2%	-3%	x	-21%
CSc1ccc(CNc2cccc3ccccc23)cc1	3%	-64*	-9%	-7%	-9%	x
Cc1cc(C(=O)COc2ccccc2Cl)c(C)n1-c1ccc2c(c1)OCO2	-11%	28	2%	0%	-12%	29%
CC(=O)Oc1c(-c2ccccc2)oc2c(CC=C(C)C)c3c(c(OC(C)=O)c2c1=O)C=CC(C)(C)O3	x	x	x	x	-3%	-6%
CN(C)CC/C=C1\c2ccccc2Sc2ccc(Cl)cc21	-7%	-7	-8%	2%	-7%	-23%
COc1ccc(Nc2nc(Nc3ccc(OC)cc3OC)nc(N3CCN(C)CC3)n2)c(OC)c1	5%	14	-9%	-3%	2%	u
COc1ccccc1NC(=O)Cn1c(=O)n(Cc2cccs2)c(=O)c2cccnc21	1%	-64*	x	4%	x	-14%
Cc1oc(-c2ccc(Cl)cc2)nc1CN1CCCC(C(=O)NCc2ccc(Cl)cc2)C1 (stereo not given)	-1%	6	x	-1%	x	35µM*
CCN1CCN(CCCNC(=O)c2ccc3c(Cl)c4c(nc3c2)CCCC4)CC1	u	-83*	-10%	3%	-2%	-17%
Cc1ccc(C(=O)Nc2ccc(S(=O)(=O)NCc3ccco3)cc2)cc1	50µM*	30	14%	-3%	-4%	86%
O=C1C2ON(c3ccccc3)C(c3ccccn3)C2C(=O)N1c1ccc(Br)cc1 (stereo not given)	3%	20	-7%	-8%	4%	-20%
CC1CCN(CC(O)COC2CC(C)CCC2C(C)C)CC1 (stereo not given)	x	u	-2%	0%	2%	-24%
C/C(=N\Nc1nc(C)c(C)s1)c1ccc([N+](=O)[O-])cc1	22µM*	54	-20%	-2%	-20%	28µM*
CCn1c(SCC(=O)c2[nH]c(C)c(C(C)=O)c2C)nnc1-c1ccccc1	1%	-37	7%	-5%	-4%	25µM*
CN(c1ccc(C(=O)Nc2ccc(S(=O)(=O)N3CCCC3)cc2)cc1)S(C)(=O)=O	-1%	-98*	-4%	-5%	-1%	u
COc1ccc(NC(=O)N(C)C[C@H]2Oc3c(NC(=O)c4nc5ccccc5s4)cccc3C(=O)N([C@@H](C)CO)C[C@H]2C)cc1	x	-103*	5%	0%	x	-14%
CCOC(=O)C(C)Oc1cccc2c(=O)n(CC(=O)NCc3ccccc3)ccc12 (stereo not given)	-3%	-89*	9%	1%	2%	-24%
COC(=O)c1cc(CNC(=O)c2ccc3ccccc3n2)cc(NC(=O)c2cccc(OC)c2)c1	x	x	x	x	x	-1%
